Assay outcomes from PubChem BioAssay.
D2 antag: antagonists of human D2 dopamine receptor; HEK293 TREx D2 cells, calcium flux, dopamine EC80; AID 485344; P14416; inhibition, % at 10 µM; 340,000 compounds, 2% hits; in the data active = inhibition above about 30%; inactive = below that, where a call was filed; also: 0% is about no effect
Target sequence (P14416 whole entry, looked up): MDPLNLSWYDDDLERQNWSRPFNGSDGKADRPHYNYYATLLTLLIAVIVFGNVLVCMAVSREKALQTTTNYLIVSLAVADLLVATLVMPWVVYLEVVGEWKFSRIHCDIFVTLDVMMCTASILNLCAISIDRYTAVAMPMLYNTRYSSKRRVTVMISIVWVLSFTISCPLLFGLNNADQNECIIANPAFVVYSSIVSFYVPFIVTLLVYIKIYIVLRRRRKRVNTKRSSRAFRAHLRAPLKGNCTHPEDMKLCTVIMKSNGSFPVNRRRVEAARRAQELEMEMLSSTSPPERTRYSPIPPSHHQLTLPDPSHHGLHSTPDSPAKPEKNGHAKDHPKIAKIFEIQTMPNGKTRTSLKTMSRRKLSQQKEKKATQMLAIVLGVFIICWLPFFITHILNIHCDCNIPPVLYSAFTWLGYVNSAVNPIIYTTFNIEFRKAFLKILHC
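Cells plated overnight at 30 C with tetracycline; no-wash calcium dye, 30–90 min RT; 10 s baseline; compound pinned; 180 s read; EC80 dopamine added; another 180 s read.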
D2 PAM-1: positive allosteric modulators of human D2 dopamine receptor; P14416; HEK293 T-REx D2, calcium flux, EC20 dopamine potentiation; potentiation, % at 10 µM; 340,000 compounds, 0.34% hits;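 active = potentiation over 3 SD above the plate norm, cut at about 30% in these data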; also: 0% is about no effect
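Primary screen. Calcium kinetics in induced HEK293 T-REx D2 cells: compound pre-addition 180 s, EC20 dopamine, 180 s more.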
D2 PAM-2: human D2 receptor positive allosteric modulation | P14416 | DiscoveRx D2 beta-arrestin cells, luminescence, 90 min; 100% = 57 uM dopamine signal | potentiation, % (concentration not given with the values) | 360,000 compounds, 0.23% hits; in the data active = potentiation above about 50%
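PathHunter D2 cells, attached overnight at 37 deg C, received compound in DMSO plus dopamine at EC20 (50 nM final) for 90 min at 37 deg C. Beta-arrestin recruitment was read as luminescence after 1 h with detection reagent at ambient temperature.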
D2 ag-1: agonists of human D2 dopamine receptor (beta-arrestin). P14416. DiscoveRx PathHunter D2 beta-arrestin, luminescence, 90 min; 100% = 57 uM dopamine signal. activation, % (no concentration beside the values). 360,000 compounds, 0.084% hits. AID 624465; in the data active = activation above about 40%
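Agonist mode: compounds alone added to overnight-plated D2 PathHunter cells for 90 min at 37 C, with 57 uM final dopamine (EC100) defining full response. Beta-arrestin recruitment detected by chemiluminescent reagent, read after 1 h at ambient temperature.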
D2 ag-2: activates the human D2 dopamine receptor; P14416; HEK293 T-REx D2 cells, calcium flux agonist mode; activation, % at 2 µM; 340,000 compounds, 0.53% hits; AID 485358;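 active = activation over 3 SD above normal in the single-dose calcium agonist read, cut at about 30% in these data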; also: 0% is about no effect
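Tetracycline-induced HEK293 Trex cells with D2 receptor force-coupled to calcium signaling, plated overnight at 30 C and loaded with no-wash calcium dye. Calcium flux read kinetically for 180 s after compound addition; responses flag agonists.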
An asterisk follows results filed as active; . = no result given; ! = not confirmed by another sample. Sampled rows, rich in hits. Any-hit rate of the full collection: about 2.4%.

SMILES	D2 antag	D2 PAM-1	D2 PAM-2	D2 ag-1	D2 ag-2
CCOc1cc(/C=N/NC(N)=O)cc(Br)c1OCC(=O)Nc1ccccc1C	-23.6	9.0	53.1*	-1.8	-0.3
CC(C)N1CCc2c(sc(NC(=O)Cc3ccccc3)c2C(N)=O)C1	40.1*	-19.7	-14.0	-1.4	0.4
CN(CCCOc1ccccc1Br)Cc1ccccc1	38.5*	-22.3	-29.1	-4.2	-0.2
COc1ccc(OC)c(NC(=O)C2CC(=O)n3ncnc3N2)c1 (stereo not drawn)	7.8	33.3*	-7.7	0.4	0.8
O=C(CN(c1ccc(Cl)c(C(F)(F)F)c1)S(=O)(=O)c1ccccc1)N1CCOCC1	34.9*	1.4	-8.2	-4.0	1.0
O=C(NCCN1CCOCC1)c1ccc2c(c1)N(Cc1ccccc1)C(=O)CS2	-16.2	.	-8.6	-0.3	-0.5
COCCn1c(C)cc(/C=C(\C#N)C(=O)OC(C)C(=O)Nc2ccc(NC(C)=O)cc2)c1C (stereo not drawn)	33.4*	-3.5	1.0	-0.2	0.0
Cc1ccc(S(=O)(=O)N(C)C)cc1NC(=O)C1CCCN(C(=O)c2ccc(Cl)cc2)C1 (stereo not drawn)	31.2*	-0.9	-2.5	-3.3	-0.3
CCOc1ncccc1C(=O)Nc1nnc(C)s1	-0.9	10.8	-7.3	-5.6	-0.9
Cc1cccc(C(=O)Nc2cc3c(cc2C)n(C)c(=O)n3C)c1	.	-4.5	.	.	1.6
CC(=O)Nc1ccc(C(=O)Nc2ccc(S(=O)(=O)N3CCOCC3)cc2)cc1	-5.8	3.0	0.7	4.2	0.6
Cc1cc(OCc2cc(C(=O)N3CCN(C)C(=O)[C@@H]3C)no2)cc(C)c1Cl	2.9	30.4*	-13.9	-0.3	0.6
O=C(CNc1ccccc1)N/N=C/c1ccc2c(c1)OCCO2	-0.3	-3.1	6.0	2.3	-0.4
COc1ccc(NC2=NCCCCC2)cc1	10.4	0.0	-6.9	-2.1	0.1
COc1ccc(NC(=O)NCCCN2CCc3ccccc3C2)cc1	42.9*	-34.2	-9.5	3.8	1.3
CC(=O)c1ccc(OCC(O)CN2CCN(Cc3ccc4c(c3)OCO4)CC2)cc1 (stereo not drawn)	56.2*!	3.2	-6.2	-2.2	1.7
CN1CCC(N(C)C(=O)COc2ccccc2Cl)CC1	31.1*	-15.0	-3.2	-2.4	1.6
O=C([C@@H]1CC=C[C@@H]2CCN(C3CCCCC3)C(=O)[C@@H]21)N1CCN(c2ccccc2)CC1	.	.	-8.2	-6.2	.
CCOC(=O)C1CCN(C(=O)COc2ccc(S(=O)(=O)NC(C)C)cc2Cl)CC1	7.3	8.9	-26.3	-1.0	0.4
Nc1nc(N)c2c(ccc3nccc32)[nH]1	-5.8	9.1	52.2*	-1.4	-0.5
COc1cccc(CN2CCC(Oc3ccc(C(=O)N4CCCCC4)cc3)CC2)c1	-9.0	-1.9	-17.6	-3.0	0.2
CC(C)(C)C(=O)/C=c1\s/c(=C\c2ccc(-c3ccc([N+](=O)[O-])cc3)o2)c(=O)n1CC(=O)NC(N)=O	90.9*	-29.4	3.9	3.9	205.7*
CC(=O)N1c2ccc(S(=O)(=O)NCCc3cccc(C)c3)cc2CC1C (stereo not drawn)	.	-11.3	.	.	-1.5
CCC(=O)N1CCc2cc(S(=O)(=O)NCCC(=O)N3CCc4ccccc4C3)ccc21	-10.9	10.5	3.4	0.2	-1.8
CCOC(=O)N1CCN(C(=O)C2CCN(S(=O)(=O)c3c(C)cc(C)cc3C)CC2)CC1	.	.	1.3	0.6	.
SMILES	D2 antag	D2 PAM-1	D2 PAM-2	D2 ag-1	D2 ag-2
OCCC1CN(Cc2ccc(F)cc2)CCN1CCc1ccccc1 (stereo not drawn)	42.7*	-1.8	-1.6	-2.0	-3.2
CCOc1ccc(N(CC(=O)Nc2cc(C)cc(C)c2)S(C)(=O)=O)cc1	40.8*	-1.8	-4.9	4.4	-0.2
CC1(C)CC(=O)c2cc(C(=O)Nc3ccc(Br)cc3)c(=O)n(-c3ccc(Cl)cc3)c2C1	.	-22.6	.	.	2.1
CCOc1ccccc1-n1c(SCC(=O)N2CCCC2)nnc1-c1ccc(O)cc1	1.8	30.8*	-2.8	-0.4	-0.5
O=C(NC1CC1)c1ccc(Cn2c(SCc3ccccc3F)nc3cccnc32)cc1	.	9.4	.	.	1.0
CC1CCCN(CCCNC(=O)c2coc3nc4ccccc4nc23)C1 (stereo not drawn)	32.6*	-3.5	-31.2	-2.8	0.0
CCN(CC(=O)Nc1cc(Cl)ccc1C)C(=O)C1CC(=O)N(Cc2ccccc2)C1 (stereo not drawn)	7.5	-24.8	-13.0	3.2	0.1
CCN(CC)S(=O)(=O)c1ccc2c(c1)c(=O)c(C(=O)NCc1ccc(Cl)cc1)cn2C	.	7.8	.	.	0.1
O=C(CCNS(=O)(=O)c1ccc2c(c1)CCN2C(=O)C1CC1)N1CCN(c2ccccc2F)CC1	.	11.0	.	.	.
